{"source": "PubChem BioAssay", "data": [{"test": "hepatitis C replication reporter changes, two-sided – Huh7 cells, luciferase reporter, HCV replication inhibitor project, primary screen (AID 1109);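 note: huh7 hepatoma cells harbouring a luciferase neomycin HCV replicon reporter; luciferase luminescence as measure of HCV replicon replication; test concentration not given here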", "conditions": "Huh7 HCV replicon luciferase reporter, 48 h; higher = more signal", "values": [{"smiles": "CCOC(=O)C[C@H]1[C@H](OC(=O)c2ccccc2-c2ccccc2)[C@@H](NC(=O)c2ccccc2)c2cc(OCCCO)ccc2N1C(=O)Cc1ccc(OC)cc1", "z-score": -1.31}, {"smiles": "C=CCC(OC(C)=O)[C@@H]1[C@@H](N(Cc2ccc(-c3cccc(C(F)(F)F)c3)o2)C(=O)c2cccc3ccccc23)c2cc(OCCCO)ccc2N1C(=O)c1ccc(-c2ccccc2)cc1", "note": "(stereo not given in full)", "z-score": 0.182}, {"smiles": "C[C@H]1ON(c2ccccc2)[C@@H](c2ccccc2)[C@@H]1C(=O)N1C(=O)OC[C@@H]1c1ccccc1", "z-score": -0.432}, {"smiles": "COCCOC(=O)N1C(=O)[C@@]2(c3cc(C#CCNC(N)=O)ccc31)[C@H](C(N)=O)[C@H]1C(=O)O[C@H](c3ccccc3)[C@H](c3ccccc3)N1[C@@H]2c1ccc(OCCO)cc1", "z-score": -1.11}, {"smiles": "CCCC=C(CCC)[C@@H](NS(=O)(=O)c1cccc2cccnc12)c1ccc(C(=O)OC)cc1", "z-score": 0.347}, {"smiles": "CCOC(=O)C1=CC[C@@H](c2ccccc2)N(S(=O)(=O)c2ccc(C)cc2)[C@H]1C=C(C)C", "z-score": -2.21}, {"smiles": "C#CCNS(=O)(=O)N(C)C", "z-score": 0.119}, {"smiles": "O=C1O[C@H](c2ccccc2)[C@H](c2ccccc2)N2[C@H]1[C@@H](C(=O)N1CCN(c3ncccn3)CC1)[C@]1(C(=O)Nc3ccc(C#CCCO)cc31)[C@H]2c1ccc(OCCO)cc1", "z-score": -1.35}, {"smiles": "COCCOC(=O)N1C(=O)[C@@]2(c3cc(C#CC4(O)CCCCCC4)ccc31)[C@H](C(=O)N1CCN(c3ncccn3)CC1)[C@H]1C(=O)O[C@H](c3ccccc3)[C@H](c3ccccc3)N1[C@@H]2c1ccc(O)cc1", "z-score": -1.69}, {"smiles": "Cc1cc(C)c(C(O)C2C=CC3C(=O)N(c4ccccc4)C(=O)C3N2Nc2ccc([N+](=O)[O-])cc2)c(C)c1", "note": "(stereo not given)", "z-score": 0.49}, {"smiles": "Cc1ccc(S[C@]2(C(=O)O)CC(=O)N(C3CCCCC3)[C@@H]2c2ccc(CO)cc2)cc1", "z-score": -1.2}, {"smiles": "CCOc1cc(C(O)C2C=CC3C(=O)NC(=O)C3N2Nc2ccccn2)ccc1O", "note": "(stereo not given)", "z-score": 0.294}, {"smiles": "CC(=O)NCCCC[C@@H]1NC(=O)[C@@H]2C[C@H](C(=O)NCCCC[N+](C)(C)C)[C@H](c3cccc(OCCO)c3)N2C1=O", "z-score": -0.703}, {"smiles": "COc1ccc([Si](C)(C)[C@@H]2[C@@H](CC(=O)N(CCO)Cc3ccccc3)O[C@]3(C(=O)N(Cc4ccc(N5CCOC5=O)cc4)c4ccccc43)[C@H]2C)cc1", "z-score": -4.45}, {"smiles": "COC(=O)[C@]1(Cc2ccccc2CN=[N+]=[N-])N=C(c2ccc(OCCCO)cc2)O[C@@H]1c1ccccc1CN=[N+]=[N-]", "z-score": -2.91}, {"smiles": "CN(C)C(=O)[C@]1(Cc2ccccc2N=[N+]=[N-])N=C(c2ccc(OCCCO)cc2)O[C@@H]1c1ccccc1CN=[N+]=[N-]", "z-score": -2.55}, {"smiles": "CC(C)(C)OC(=O)CC[C@@]1(C(=O)N2CCCCC2)N=C(c2ccc(OCCCO)cc2)O[C@@H]1c1ccccc1CN=[N+]=[N-]", "z-score": -2.36}, {"smiles": "CCN(CC)c1ccc(N2CC=CC34O[C@@H]5/C=C\\CCCOC(=O)C5[C@H]3C(=O)N(CCCCCO)[C@@H]4C2=O)cc1", "note": "(stereo not given in full)", "z-score": -0.376}, {"smiles": "[N-]=[N+]=Nc1ccccc1C[C@]1(C(=O)NCCN2CCOCC2)N=C(c2ccc(OCCCO)cc2)O[C@H]1c1ccccc1N=[N+]=[N-]", "z-score": -2.49}, {"smiles": "COC(=O)[C@]1(Cc2ccccc2CN=[N+]=[N-])N=C(c2ccc(OCCCO)cc2)O[C@@H]1c1ccccc1", "z-score": -3.19}, {"smiles": "COCCOC(=O)N1C(=O)[C@@]2(c3cc(C#Cc4ccc(OC)cc4)ccc31)[C@H](C(=O)N1CCc3cc(OC)c(OC)cc3C1)[C@H]1C(=O)O[C@H](c3ccccc3)[C@H](c3ccccc3)N1[C@@H]2c1ccc(O)cc1", "z-score": -0.246}, {"smiles": "COCCOC(=O)N1C(=O)[C@@]2(c3cc(C#CCCO)ccc31)[C@H](C(=O)NC[C@H](O)c1ccccc1)[C@H]1C(=O)O[C@H](c3ccccc3)[C@H](c3ccccc3)N1[C@@H]2c1ccccc1OCCO", "z-score": -1.31}, {"smiles": "COc1ccccc1CN1C(=O)c2ccccc2[C@@H](C(=O)NCC(C)C)[C@@H]1c1ccc(CO)cc1", "z-score": -0.541}, {"smiles": "C=CCN1C(=O)[C@@]2(O[C@@H](CCn3cc([C@H](O)c4ccccc4)nn3)[C@H]([Si](C)(C)c3ccc(OC)cc3)[C@H]2C)c2cc(NC(=O)c3ccc(OC)cc3)ccc21", "z-score": -3.99}, {"smiles": "O=C(O)[C@]1(CCS(=O)(=O)c2ccccc2)N=C(c2ccc(OCCCO)cc2)O[C@@H]1c1ccccc1", "z-score": -0.0254}, {"smiles": "CN(C)CCCN1C(=O)[C@@]2(Cc3ccccc31)c1ccccc1C(=O)N(Cc1ccccc1)[C@H]2c1ccc(CO)cc1", "z-score": -1.2}, {"smiles": "COC(=O)C(CC#Cc1ccc2c(c1)[C@]1(C(=O)N2)[C@H](c2ccc(O)cc2)N2[C@H](c3ccccc3)[C@H](c3ccccc3)OC(=O)[C@H]2[C@@H]1C(N)=O)C(=O)OC", "z-score": -0.32}, {"smiles": "O=C1C2C=CC(C(O)c3ccc(Br)cc3)N(Nc3ccccc3)C2C(=O)N1c1ccccc1", "note": "(stereo not given)", "z-score": 0.393}, {"smiles": "O=C(O)[C@@]1(Cc2ccccc2)COC(c2ccc(OCCCO)cc2)=N1", "z-score": 0.923}, {"smiles": "COC(=O)c1ccc(OC)c(/C=C\\CC(CCc2ccccc2)OC(=O)c2ccncc2)c1", "note": "(stereo not given)", "z-score": -0.578}, {"smiles": "COC(=O)[C@@]1(Cc2ccc(OC)cc2)[C@H]2c3cc(C(=O)N4CCCC4)n(CCc4ccc(O)c(OC)c4)c3C[C@H]2CN1C(=O)c1ccccc1", "z-score": -0.917}, {"smiles": "C[N+](C)(C)CCCC[C@@H]1NC(=O)[C@H]2C[C@@H](C(=O)NCCCCCCN)[C@@H](c3cccc(OCCO)c3)N2C1=O", "z-score": 0.347}, {"smiles": "COC(=O)[C@]1(Cc2ccccc2N=[N+]=[N-])N=C(c2ccc(OCCCO)cc2)O[C@@H]1c1ccccc1", "z-score": -3.3}, {"smiles": "CC(C)N1C(=O)c2ccccc2[C@](C)(C(=O)O)[C@@H]1c1ccc(CO)cc1", "z-score": -0.169}, {"smiles": "COc1ccc(C(=O)Nc2ccc3c(c2)[C@]2(O[C@@H](CCO)[C@H]([Si](C)(C)c4ccc(OC)cc4)[C@H]2C)C(=O)N3Cc2ccccc2)cc1", "z-score": -5.23}]}]}
